Records with an inconclusive call do not appear. Active and inactive are the calls of the source. Calls come from the whole dose curve; as a rule, active = well fitted inhibition curve with a large enough effect; inconclusive = small, poorly fitted or top-dose-only effect; inactive = flat fitted curve, though single readings scatter.
Biological target: Calcium and integrin-binding protein 1 (Homo sapiens) (UniProt Q99828)
Assay: Primary qHTS for Identification of Calcium Integrin Binding Protein 1 (CIB1) Competitor (AID 1508620);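 note: GST tagged CIB1 binding a fluorescein labelled alphaIIb integrin peptide tracer; top concentration of the series differs between compounds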
Conditions: CIB1-GST / FITC-alphaIIb peptide fluorescence polarization; series mostly up to 114 µM; activity change, negative = inhibition: at the top concentration
Method in brief: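 Fluorescence polarization competition: CIB1-GST (1 uM final) preincubated with compound 15 min at room temperature, then FITC-labeled alphaIIb peptide (100 nM final) added for another 15 min. Polarization read at Ex 480/Em 540.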
% is set by controls: 0 for no effect and ±100 for the full control effect.

Chain of Calcium and integrin-binding protein 1 (Homo sapiens) (Q99828 whole entry, looked up): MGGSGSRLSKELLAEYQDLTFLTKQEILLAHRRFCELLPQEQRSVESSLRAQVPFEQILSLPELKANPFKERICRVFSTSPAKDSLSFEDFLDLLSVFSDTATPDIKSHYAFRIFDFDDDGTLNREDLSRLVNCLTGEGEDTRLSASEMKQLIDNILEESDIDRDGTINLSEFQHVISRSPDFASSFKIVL

| Compound | activity change, negative = inhibition |
| --- | --- |
| O=C1CC(c2ccccc2)CC2=C1C1(CCCC1)N=C(Nc1nc3ccccc3o1)N2 (centres undefined) | 0.731% (inactive) |
| Cc1ccsc1CNc1ncnc2ccc(-c3ccc4c(c3)OCO4)cc12 | 7.49% (inactive) |
| O=S(=O)(c1ccc2c(c1)OCCO2)N1CCN(S(=O)(=O)c2ccccn2)CC1 | 2.42% (inactive) |
| Cn1ccc2cc(-c3ccc4ncnc(NCc5cccs5)c4c3)ccc21 | 6.55% (inactive) |
| N#Cc1nc(NC2CCCC2)c2ncn(-c3cc(F)cc(F)c3)c2n1 | -1.93% (inactive) |
| Cc1cc(-c2nnc3n2CCCCC3)c(C)n1-c1ccc(Br)cc1 | 0.939% (inactive) |
| COc1ccc(NC(=O)Nc2ccc(-c3nc4ccccc4[nH]3)cc2)cc1OC | -17.5% (inactive) |
| Cn1nnnc1Sc1ncnc2scc(-c3ccc(Br)cc3)c12 | 2.39% (inactive) |
| O=S1(=O)N=C(Oc2ccccc2C(F)(F)F)c2ccccc21 | 2.21% (inactive) |
